Assay results taken from PubChem BioAssay AID743279 (National Center for Advancing Translational Sciences (NCATS), 2014).
In all, about 360,000 compounds went through this assay and about 17,000 (4.7%) were called active. Inconclusive results (about 5%) are left out. Rule as the data show it: active = activity change below about -50%; inconclusive = mostly about -30% to -49%; inactive = weaker than that. This excerpt belongs to a sample that is enriched for actives.

assay: qHTS for Inhibitors of Inflammasome Signaling: IL-1-beta AlphaLISA Primary Screen; conditions: THP-1 LPS/ATP IL-1B secretion, 16 h; at 57.5 µM, active compounds read low
Method in brief: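 THP-1 cells pretreated 1 hr with compounds (up to 57.5 uM final), then stimulated with LPS (250 ng/mL final) plus ATP (1.25 mM final); secreted IL-1B measured by AlphaLISA after 16 hr, decreased signal indicating inhibition.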
% is scaled to controls: 0 for no effect and ±100 for the full control effect.

Compound | activity change
C#CCN(C[C@@H]1[C@@H](OC(=O)NC2CC2)[C@@H](OC(=O)NC2CC2)Cn2c(=O)ccc(=O)n21)S(=O)(=O)c1ccc(C)cc1 | -84.6% (active)
Cc1ccc(-n2c(SCC(=O)N3CCC(C(=O)O)CC3)nc3ccccc3c2=O)cc1C | 6.5% (inactive)
CCOC(=O)c1ccc(NC(=O)c2nc[nH]c2C(=O)N[C@@H](CCCCNC(=O)OC(C)(C)C)C(=O)OC(C)(C)C)cc1 | -62.8% (active)
O=C(COC(=O)/C=C/c1ccc(Br)o1)Nc1cccc(S(=O)(=O)N2CCOCC2)c1 | 13.8% (inactive)
Cc1nn(Cc2ccc(Cl)cc2)c(Cl)c1/C=N/NC(=O)CNc1ccccc1F | -13.7% (inactive)
O=C(Nc1ccc(-c2csc(Nc3cccc(C(F)(F)F)c3)n2)cc1)c1cccc(C(F)(F)F)c1 | 11.4% (inactive)
CCCOc1ccc(F)cc1-c1cc(C(=O)Nc2ccc(F)cc2)[nH]n1 | 3.22% (inactive)
CC(=O)N1CCN(CC(=O)Nc2ccc(SC(F)F)cc2)CC1 | 8.74% (inactive)
CCc1nc(Nc2ccc(NC(C)=O)cc2)c2oc3ccccc3c2n1 | -1.52% (inactive)
O=C(NCC1CCCO1)c1ccc2ccccc2n1 (stereo not given) | 3.35% (inactive)
CC(O)CN(Cc1ccc(Cl)cc1)CC(C)O (stereo not given) | -2.11% (inactive)
CCC(C(=O)NC1CCCC1)N(C(=O)c1snc(C(N)=O)c1N)c1ccc2c(c1)OCCO2 (stereo not given) | -12.2% (inactive)
COc1ccc(CNC(=O)C2(CC3CC(c4ccccc4)=NO3)CCN(C(=O)c3cccc(O)c3)CC2)cc1 (stereo not given) | -61.2% (active)
c1ccc(-c2cc3c(NCC4COc5ccccc5O4)ncnc3s2)cc1 (stereo not given) | -59.2% (active)
COc1ccc(C)cc1NC(=O)CSc1cccc[n+]1[O-] | 0.963% (inactive)
CSc1nsc(NC(=O)Nc2ccccc2)n1 | 0% (inactive)
O=C(c1ccc(OC2CCN(C/C=C/c3ccc(F)cc3)CC2)cc1)N1CCCCC1 | -63.7% (active)
Cc1nc(-c2ccc(F)cc2)c(CC(=O)Nc2cccc(S(=O)(=O)N3CCOCC3)c2)s1 | -11.9% (inactive)
Cc1c(NC(=O)COC(=O)/C=C/c2cccc(F)c2)c(=O)n(-c2ccccc2)n1C | -1.18% (inactive)
C(=N\Nc1ccc2ccccc2n1)/c1ccc2c(c1)OCO2 | -9.79% (inactive)
O=C(c1ccc2c(c1)C(=O)N(Cc1ccncc1)C2=O)N1CCN(S(=O)(=O)c2ccc(OC(F)(F)F)cc2)CC1 | 8.07% (inactive)
CSc1ncnc2c1ncn2CCCNCC1CCCCC1 | 16.5% (inactive)
CCCCN(C(C)=O)c1ccc2c(c1)C1CC2CCN1Cc1ccccc1 (stereo not given) | -22.2% (inactive)
COc1cccc(CN(C)CC(O)COC(c2ccccc2)c2ccccc2C)c1 (stereo not given) | -77% (active)
CCN(CC)C(=O)C1=C(C)N(Cc2ccccc2)C(=O)C(CC(=O)NC(c2ccccc2)c2ccccc2)C1 (stereo not given) | -15.6% (inactive)
COc1cccc(NC(=O)C2(C)CCN2C(=O)CCC2CCCC2)c1 (stereo not given) | 12.2% (inactive)
CCOC(=O)C1(C)CCCN(C(=O)c2ccc(N(C)C)cc2)C1 (stereo not given) | 9.68% (inactive)

Compound | activity change
CC(=O)N=c1ncn(CC(COC(C)=O)OC(C)=O)c2nc[nH]c12 (stereo not given) | -17.6% (inactive)
O=C(Cc1ccc(S(=O)(=O)N2CCOCC2)s1)NCCC(c1ccccc1)c1ccccc1 | 17% (inactive)
Cc1cccc(N(C(=O)c2csnn2)C(C(=O)NCc2ccccc2)c2ccncc2)c1 (stereo not given) | -12.7% (inactive)
CCOc1ccc2nc(C(=O)N3CCCC(C)C3)sc2c1 (stereo not given) | -10.2% (inactive)
CC(=O)c1c(C)n(-c2ccc(C)cc2)c2ccc(O)cc12 | 12.1% (inactive)
CCOc1ccc(N(C(=O)c2snc(C(N)=O)c2N)C(C(=O)NCC2CCCO2)c2c[nH]c3ccccc23)cc1 (stereo not given) | -52.3% (active)
COCCCN(C(=S)Nc1c(C)cc(C)cc1C)C(C)c1ccncc1 (stereo not given) | 0% (inactive)
COc1cc(C(=O)OCCCN2CCOCC2)cc(OC)c1OC | -2.32% (inactive)
COc1cccc(CC(=O)Nc2nc(-c3ccc(OC)c(OC)c3)cs2)c1 | -50.3% (active)
CCOC(=O)N1C(=O)C[C@](Sc2ccc(C)cc2)(C(=O)OC)[C@H]1c1ccccc1 | -13.1% (inactive)
COc1ccc(-c2csc(C(O)c3cccc(Cl)c3)n2)cn1 (stereo not given) | -7.83% (inactive)
C#CCOc1ccccc1/C=C1/C(=O)ON=C1C | -15% (inactive)
CC1(C)CC(=O)C=C(c2ccc(COC(=O)c3cc(F)cc(F)c3)cc2)C1=O | 16.9% (inactive)
CN1OC[C@@H]2CN(C(=O)c3cccc4ccccc34)[C@H](c3ccc(N4CCCCC4)cc3)C[C@@H]21 | -28.3% (inactive)
CC(=O)N1C[C@@H](CO)[C@@H](N(C)C(=O)c2ccco2)C[C@H]1c1ccccc1 | 11.5% (inactive)
COc1cccc2oc(CCc3ccccc3)cc(=O)c12 | -5.15% (inactive)
COc1cccc(CNS(=O)(=O)c2ccc3c(c2)CC(C)N3C(C)=O)c1 (stereo not given) | 4.38% (inactive)
Cc1ccccc1NC(=O)CSC(=O)c1ccccc1 | 22.2% (inactive)
Cc1ccc(OCc2nc(C#N)c(N3CCCC3)o2)cc1 | -58.3% (active)
Cc1cccc2sc(N(CCCN(C)C)C(=O)CCS(=O)(=O)c3ccccc3)nc12 | -96.3% (active)
COc1ccc2sc(-c3ccccc3OC)c(-c3ccc(OCCN4CCCC4)cc3)c2c1 | -51% (active)
CN(c1ccccc1)S(=O)(=O)c1ccc(C(=O)NCc2cccnc2)cc1 | 12% (inactive)
Cn1ncc(Br)c1C(=O)NC1CCCC1 | -17.3% (inactive)
COc1ccc(S(=O)(=O)N2CCc3ccccc32)cc1C(=O)Nc1cc(S(C)(=O)=O)ccc1Cl | 47.6% (inactive)
CC(C)Oc1cc(F)ccc1-c1cc(C(=O)Nc2cccc(Cl)c2)[nH]n1 | 19.8% (inactive)
Cc1cc(NC(=O)c2cc3ccccc3o2)no1 | 45.3% (inactive)
COc1ccc(CN2CCC(n3nccc3NC(=O)CCCc3ccccc3)CC2)cc1C | -65% (active)

Compound | activity change
CC(C)c1cc(C(=O)O)n[nH]1 | -10.8% (inactive)
COc1ccc(-c2oc3ncnc(NCCCO)c3c2-c2ccc(OC)cc2)cc1 | -68.8% (active)
NC(=O)CSc1nnc(-c2cccc(S(=O)(=O)N3CCOCC3)c2)o1 | -7.22% (inactive)
CC(NC(=O)COC(=O)Cn1cc(C(F)(F)F)ccc1=O)c1ccccc1 (stereo not given) | -0.662% (inactive)
CN(Cc1ccccc1F)c1cc2c(c3c1ccn3C)C1CCC2O1 (stereo not given) | 38.3% (inactive)
CC(=O)Nc1ccc(S(=O)(=O)NC(C)C(=O)OCC(=O)NC2CCCC2)cc1 (stereo not given) | 0% (inactive)
CCN(CC)C(=O)C1=C(C)N(Cc2ccc(OC)cc2)C(=O)C(CC(=O)NCCCCc2ccccc2)C1 (stereo not given) | -14.3% (inactive)
CCOC(=O)C1CCCN(C(=O)Cn2ncc3c(=O)oc4ccc(C)cc4c32)C1 (stereo not given) | 2.35% (inactive)
CCOc1ccc(C(=O)Nc2cccc(SC)c2)cc1 | -79.8% (active)
CCc1cc(-c2nnn(CCC3COCCO3)c2CC)ccc1-c1cn(Cc2ccc3ccccc3c2)nn1 (stereo not given) | 52.6% (inactive)
Cc1ccccc1-c1csc(C(O)c2cccc(Cl)c2)n1 (stereo not given) | -11.7% (inactive)
CCNC(=O)CN(c1ccc(C)cc1)S(=O)(=O)c1ccc(SC)cc1 | -55.3% (active)
CN1CCN(c2ccc([N+](=O)[O-])c(Sc3nc4ccccc4[nH]3)c2)CC1 | -26.9% (inactive)
OC[C@@H]1CN(Cc2cccs2)C[C@H](n2cnc3c(Nc4ccccc4)ncnc32)O1 | 8.21% (inactive)
Cc1ccc(-n2c(SCC(=O)N3c4ccccc4Sc4ccccc43)nnc2-c2ccncc2)cc1 | -10.1% (inactive)
Cc1c(NC(=O)C(=O)N/N=C/c2cccs2)c(=O)n(-c2ccccc2)n1C | -21.9% (inactive)
COc1cccc(/C=C/C(=O)OCC(=O)N2CCCc3ccccc32)c1 | -0.538% (inactive)
COc1ccc(/C=C/C2=CC(C)(C)NC(=S)N2)c(OC)c1 | -87.3% (active)
COc1cccc(/C=N/Nc2ccc(S(=O)(=O)Nc3ccccc3C(=O)O)cc2[N+](=O)[O-])c1O | -5.79% (inactive)
O=C(O)c1ccccc1-c1cccc2nncn12 | -10.3% (inactive)
CN(Cc1ccccc1)C(=O)COc1ccccc1 | -10.6% (inactive)
C[C@@H]1NS(=O)(=O)c2cc(Cl)ccc2O[C@@H]1c1ccccc1 | -5.88% (inactive)
COc1ccc(CN(C)Cc2nc3cc(OC)c(OC)cc3c(=O)[nH]2)c(OC)c1 | 1.63% (inactive)
CCOc1ccc(S(=O)(=O)NCCC(=O)NCC(C)(C)N2CCOCC2)cc1 | 12.3% (inactive)
COc1cccc(CN(C)CC2CCCN(CCc3ccc(Cl)cc3)C2)c1OC (stereo not given) | -90.5% (active)
CC(Sc1nncn1C)C(=O)NCCC1=CCCCC1 (stereo not given) | 1.27% (inactive)
